Our source for the growth values is PubChem BioAssay (NCI).

The panel holds about 83,000 compounds, 20% with a hit somewhere; the sample as a whole holds those more often.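 Percent growth is the endpoint: 0 to 100 indicates growth inhibition (40 means 60% inhibition), 0 means no net growth, and negative values indicate cell death.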 Calls of active or inactive are those of the source. The calls were made as follows: active = growth percent below 10; inactive = the rest.

For the assay, the system named is MDA-MB-468 breast. The experiment in a line: NCI-60 one-dose screen, 48 h (100 = growth as untreated, 0 = no growth, -100 = all killed). To be noted: 10 µM unless noted.
Turning to `CN1C(=O)N[C@H]2[C@@H]3NC(=O)c4ccc(Br)n4[C@@H]3C[C@]21O`, the growth is -50.6% (active). As to `O=C(CC1(O)C(=O)N(Cc2ccccc2)c2ccc(F)cc21)c1ccc(C(=O)NCC2CCC3(CC2)OOC2(CCCCC2)OO3)cc1` (stereo unspecified), the growth was -41.8% (active).

`COC1CC2c3ccccc3C1C(C)=[N+]2C` (stereo unspecified): the growth is 96.4% (inactive). The value for `COc1ccccc1N1CCN(CCc2c[nH]c3cc4c(cc23)OCO4)CC1` was 90% (inactive); that for `O=C(Nc1ccc(S(=O)(=O)F)cc1)Oc1ccccc1` was 97.6% (inactive). Take `C[C@]12CC[C@H](OC3OC(O)C(O)C(O)C3O)C=C1CCC1C2CC[C@]2(C)[C@@H](c3ccc(=O)oc3)CC[C@]12O` (stereo partly specified): the growth is -63.8% (active).
